Most compounds without a hit are left out; they make up all but 5.7% or so of the library.
TGFb inhibitor = TGF-b pathway inhibition | HepG2 CAGA-GFP TGF-b/SMAD3 reporter, GFP fluorescence, 18 h; TGF-beta stimulated, 500 pg/mL final | Potency, µM (top dose mostly 46.1 µM), for inactives: at the highest dose activity, negative = inhibition, usual class: inhibitors | 410,000 tested, 1.2% active | AID 588855; also: potency is read from the fitted curve at half-maximal effect; % is scaled to controls: 0 for no effect and ±100 for the full control effect; nearly all actives have a fitted effect of over 65% in size
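HEPG2 CAGA-GFP cells (1000/well, DMEM with 1% FBS) were pre-incubated 2 h at 37 degrees C, given compound by pin tool, then stimulated with TGF-beta at 500 pg/mL final for 18 h before per-cell GFP fluorescence imaging.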
IL1B secr inh = blocks inflammasome-driven IL-1 beta release; THP-1 LPS/ATP IL-1B secretion, AlphaLISA, 16 h; hits give low values; activity change, % at 57.5 µM; 360,000 tested, 4.7% active; in the data active = activity change below about -50%; inconclusive = mostly about -30% to -49%; also: % is scaled to controls: 0 for no effect and ±100 for the full control effect
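Secreted IL-1B measured by AlphaLISA bead assay after 16 h compound exposure of THP-1 cells; compounds (final up to 57.5 uM) added 1 h before LPS (250 ng/mL) and ATP (1.25 mM) stimulation; lower signal means less secretion.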
ATXN2 expr inh = ATXN2 expression inhibition | HEK-293 ATXN2-luciferase reporter, luminescence, 24 h | Potency, µM (titrated, usually from 57 µM), without a hit: at the top dose activity change, negative = inhibition, hits mostly inhibitors | 360,000 tested, 0.72% active | AID 1745845; also: potency is read from the fitted curve at half-maximal effect; % is scaled to controls: 0 for no effect and ±100 for the full control effect; nearly all actives have a fitted effect of over 55% in size
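ATXN2-luciferase reporter cells (luciferase flanked by upstream and downstream ATXN2 gene portions) were treated 24 h at 37 °C with compounds at up to 57 uM. SteadyGlo luminescence gave expression; GF-AFC fluorescence gave viability.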
S2 tox = reduces viability in counter-screen for ATXN expression inhibitors; 400,000 tested, 0.49% active; S2 cells (HEK-293 line with an ATXN2-luciferase reporter) viability, CellTiter-Fluor protease fluorescence, 24 h; Potency, µM (doses to about 56.7 µM), actives largely listed as cytotoxic; also: potency is read from the fitted curve at half-maximal effect; nearly all actives have a fitted effect of over 40% in size
HepG2 tox-1 = counter-screen for TGF-b inhibitors: cytotoxicity in HepG2 cells; HepG2 CAGA-GFP viability, ATP luminescence, 18 h; Potency, µM (doses to about 46.1 µM), without a hit: top-dose activity change, negative = cytotoxicity, actives largely listed as cytotoxic; 410,000 tested, 0.76% active; AID 588856; also: potency is read from the fitted curve at half-maximal effect
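HepG2 CAGA-GFP cells (1000/well, DMEM with 1% FBS) received compound, then TGF-beta at 500 pg/mL final, and were incubated 18 hours at 37 degrees C. Viability was read by CellTiter-Glo luminescence. Media-only wells were set as complete cell-killing and DMSO as no toxicity.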
TGFb confirm = confirmation of TGF-b signaling inhibitors in HepG2 reporter cells; 1,600 tested, 63% active; HepG2 CAGA-GFP TGF-b reporter, GFP fluorescence, 18 h; cells stimulated with TGF-beta, 500 pg/mL; shares compounds with TGFb inhibitor; Potency, µM (titrated, usually from 46.1 µM), inactives show at the highest dose activity, negative = inhibition, most hits filed as inhibitors; also: potency is read from the fitted curve at half-maximal effect; % is scaled to controls: 0 for no effect and ±100 for the full control effect; nearly all actives have a fitted effect of over 65% in size
HepG2 tox-2 = counter-screen for TGF-b inhibitors: cytotoxicity in HepG2 cells | shares compounds with TGFb inhibitor | HepG2 CAGA-GFP viability, ATP luminescence, 18 h; cells stimulated with TGF-beta, 500 pg/mL | Potency, µM (highest dose often 46.1 µM), for inactives: at the top dose activity, negative = cytotoxicity, hits mostly inhibitors | 1,600 tested, 27% active; also: potency is read from the fitted curve at half-maximal effect; % is scaled to controls: 0 for no effect and ±100 for the full control effect; nearly all actives have a fitted effect of over 70% in size
TGFb CCL64 inh = orthogonal confirmation of TGF-b inhibitors in CCL64 cells | shares compounds with TGFb inhibitor | CCL64 CAGA-GFP reporter, TGF-b stimulated, GFP fluorescence, 18 h | Potency, µM (highest dose often 46.1 µM), for the others: top-dose activity, negative = inhibition, usual class: inhibitors | 1,600 tested, 41% active | AID 720536; also: potency is read from the fitted curve at half-maximal effect; nearly all actives have a fitted effect of over 65% in size
COP TGFb inh = TGF-b inhibition validated with COP promoter. shares compounds with TGFb inhibitor. HepG2 COP-GFP TGF-b reporter, GFP fluorescence, 18 h; cells stimulated by added recombinant TGF-beta. Potency, µM (top dose mostly 46.1 µM), for inactives: top-dose activity, negative = inhibition, most hits filed as inhibitors. 1,600 tested, 3% active. AID 720537; also: potency is read from the fitted curve at half-maximal effect; nearly all actives have a fitted effect of over 70% in size
Active calls of the source: *; i = inactive; ? = inconclusive; . = not tested or not shown. Unless noted, calls follow the shape of the dose curve; as a rule, active = well fitted curve in the direction sought with a large enough effect; inconclusive = small, poorly fitted or top-dose-only effect, or another doubt; inactive = no such curve, though single readings can be large; an effect the other way counts as inactive or inconclusive.

SMILES	TGFb inhibitor	IL1B secr inh	ATXN2 expr inh	S2 tox	HepG2 tox-1	TGFb confirm	HepG2 tox-2	TGFb CCL64 inh	COP TGFb inh
COCCNC(=S)N/N=C(\C)CCc1ccc2c(c1)OCO2	?	24.1	1.7%	i	-29.9%	.	.	.	.
O=S(=O)(c1ccc(Br)cc1)c1nc(-c2ccco2)oc1SCc1ccccc1Cl	1.7%	.	-7.5%	i	-12.6%	.	.	.	.
Cc1c(C(=O)Nc2nonc2-c2ccc(F)cc2)oc2ccc(F)cc12	11.2µM*	60.5	28.2µM*	?	-27.8%	13µM*	?	?	55.8%
COc1cccc(/C=C2/CCC(CN(C)C)C2=O)c1 (centres undefined)	2.51µM*	-100.3*	13.4µM*	.	-97.5%	2.59µM*	5.8µM*	1.46µM*	?
CCCCOc1ccc(OC(=O)c2sc3ncn(Cc4cccc(F)c4)c(=O)c3c2C)cc1	8.2%	.	10.1%	i	0.5%	.	.	.	.
CCC(=O)Nc1c(S(=O)(=O)c2ccccc2)c2nc3ccccc3nc2n1C(C)c1ccccc1 (centres undefined)	12.6µM*	?	-24.1%	i	-20.7%	?	-20.9%	?	26.2%
CCOc1ccc(NCc2nc3ccccc3n2CCOc2ccccc2)cc1	20µM*	-95.5*	-15.3%	?	-23.3%	14.6µM*	-29.5%	-19.4%	12.7%
COc1cc(CN2CCC(C(=O)NC(c3ccc(F)cc3)c3ccc4ccccc4n3)CC2)cc(OC)c1 (centres undefined)	3.55µM*	-15.2	-5.7%	?	5.62µM*	?	14.6µM*	8.2µM*	?
Cc1cc(C)c2cc(C(=O)N3CCC(C(=O)c4ccc(F)cc4)CC3)[nH]c2c1	11.2µM*	?	-26.1%	i	-5.8%	9.2µM*	-23.8%	?	13.7%
Brc1cc(Br)c2ncnc(N3CCCCC3)c2c1	6.31µM*	-18.2	-23.3%	i	-40.4%	9.2µM*	4.11µM*	?	42.1%
COc1cc(OC)cc(-c2c(-c3cccs3)c3cc(-c4cnc(OC)nc4)ccc3n2C)c1	?	0.5	-0.5%	i	-15.6%	?	-3.5%	-11.4%	-18.5%
Cc1ccc(/C=C/c2onc(C)c2S(=O)(=O)N2CCC(C(=O)NCc3ccc(N(C)C)cc3)CC2)cc1	-8.5%	.	.	.	-7.6%	.	.	.	.
CCOC(=O)c1[nH]c2c(c1Cc1ccccc1OC)C(=O)CC(c1ccccc1)C2 (centres undefined)	-0.1%	.	-9.0%	i	-7.4%	.	.	.	.
Cc1ccc(CNc2nc(NCC3CC3)nc3ccsc23)c(C)c1	?	-18.9	-7.5%	.	-95.2%	.	.	.	.
O=C(NC(c1ccccc1)c1ccc2ccccc2n1)C1CCN(CCOc2ccc(Cl)cc2)CC1 (centres undefined)	7.08µM*	-100.3*	28.2µM*	28.2µM*	11.2µM*	6.51µM*	5.17µM*	3.66µM*	?
O=C(Nc1ccc(F)cc1)Nc1cc(OCC(F)(F)F)cc(OCC(F)(F)F)c1	3.98µM*	-61.0*	11.2µM*	?	8.91µM*	6.51µM*	?	7.31µM*	46.9%
Cc1nnc(N/N=C/c2ccccc2F)n1N	0.0%	0.0	-17.6%	i	1.3%	.	.	.	.
COC(=O)[C@@]1(Cc2ccccc2)[C@H]2C(=O)N(Cc3ccccc3)C(=O)[C@H]2[C@H]2CN=C(SCC3CC3)N21	11.2µM*	41.2	-17.4%	?	-14.6%	?	?	?	37.0%
CC(C)C[C@H]1CNC(=S)N1C[C@H]1CCCN1C[C@H](Cc1ccccc1)N1C[C@H](Cc2ccc(O)cc2)N(CCc2ccccc2)C1=S	7.08µM*	-28.1	?	?	-9.0%	11.6µM*	-24.2%	?	12.2%
O=C(CSc1nc(-c2ccccc2)cc(C(F)(F)F)n1)c1cccc([N+](=O)[O-])c1	-8.4%	5.3	2.1%	i	-8.6%	.	.	.	.
COc1cc(OC)c(OC)cc1/C=C/c1cc[n+](C)c2ccccc12	-4.6%	.	.	.	-0.5%	.	.	.	.
Cc1ccc(C2=NN(C(=O)CCC(=O)O)C(c3cccs3)C2)cc1 (centres undefined)	14.7%	7.8	0.0%	i	2.2%	.	.	.	.
O=C(Nc1nnc(S(=O)(=O)N2CCCc3ccccc32)s1)c1ccc(Cl)cc1	?	.	-3.9%	i	-41.0%	.	.	.	.
CN(C)c1cc(-c2ccc(C#N)cc2)oc(=O)c1Cl	-12.1%	-2.5	.	i	-7.5%	.	.	.	.
Cc1nn(-c2cccc(Cl)c2)c2nc(C(F)(F)F)[nH]c(=O)c12	11.2µM*	2.8	?	?	-20.6%	6.51µM*	8.2µM*	2.91µM*	36.4%
SMILES	TGFb inhibitor	IL1B secr inh	ATXN2 expr inh	S2 tox	HepG2 tox-1	TGFb confirm	HepG2 tox-2	TGFb CCL64 inh	COP TGFb inh
CN(C)CC/C=C1/c2ccccc2Sc2c(O)cc(Cl)cc21	9.6%	?	-16.6%	?	0.2%	.	.	.	.
Cc1ccc(NC(=O)CN(C)C(=O)c2cc(-c3ccccc3)nn2-c2ccccc2)cc1	11.2µM*	2.5	-3.1%	i	-0.8%	18.4µM*	-22.4%	16.4µM*	9.2%
Cc1[nH]c2ccc(-c3n[nH]c(=S)n3-c3ccccc3)cc2c1C	-3.6%	1.8	4.4%	i	5.3%	.	.	.	.
O=[N+]([O-])c1cc(Cl)ccc1Sc1cccc2cccnc12	-0.8%	42.0	-4.9%	i	-14.8%	.	.	.	.
COc1cc(Cl)ccc1OCc1cc(C(=O)N(C)Cc2cccc3cnccc23)no1	11.2µM*	-63.7*	2.1%	i	-39.2%	14.6µM*	?	?	13.9%
CCCC(=O)N1CCc2cc(OC)c(OC)cc2C1COc1ccc2c(C)cc(=O)oc2c1 (centres undefined)	1.0%	.	-5.4%	?	-4.8%	.	.	.	.
O=C(CSc1nc(-c2ccc(Cl)cc2)cs1)Nc1cccc([N+](=O)[O-])c1	10µM*	-12.0	.	?	-31.3%	?	?	-4.5%	59.1%
